Results published in PubChem BioAssay (EPA / NIEHS).
Records with an inconclusive call do not appear. The source made the active and inactive calls. The calls were made as follows: active = hit-call score of the fitted dose curve at least 0.9, where 1 is the maximum; inconclusive = response in the unintended direction; inactive = score below 0.9.

Experiments:
[1] = TOX21_p53_BLA_p2_viability: Viability Assessment in the Tox21 HCT-116 p53 Agonism Beta-lactamase Assay, Phase 2 (AID 2283591);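 also: compound exposure lasted 16 h at 37 °C; actives lower the ATP signal meaning cytotoxicity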
In short: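 HCT116 p53-bla cells, 4000/well, dosed after 5 h plating (217-fold dilution of DMSO stocks) and incubated 16 h at 37C. Viability taken as cellular ATP by CellTiter-Glo luminescence after 30 min RT; signal loss marks cytotoxicity.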

[2] = biological target: Cellular tumor antigen p53 (Homo sapiens) (UniProt P04637); assay: TOX21_p53_BLA_p2_ratio: Tox21 HCT-116 p53 Agonism Beta-lactamase Assay, Ratio, Phase 2 (AID 2283592)
In short: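 In this cell-based reporter format, HCT116 cells were dosed with chemicals delivered from DMSO by 217-fold dilution and incubated 16 h at 37C. Emission at 460 and 530 nm after 2 h CCF4-AM loading provided the ratio, fitted upward versus DMSO.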

[3] = TOX21_p53_BLA_p3_viability: Viability Assessment in the Tox21 HCT-116 p53 Agonism Beta-lactamase Assay, Phase 3 (AID 2283593);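 also: cells exposed to compound for 16 h before reading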
In short: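 HCT116 cells, 4000/well, dosed 5 h after plating by pin transfer (217-fold dilution from DMSO stock) and incubated 16 h at 37C, 5% CO2. Viability read as ATP luminescence with CellTiter-Glo after 30 min at room temperature.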

[4] = biological target: Cellular tumor antigen p53 (Homo sapiens) (UniProt P04637); assay: TOX21_p53_BLA_p3_ratio: Tox21 HCT-116 p53 Agonism Beta-lactamase Assay, Ratio, Phase 3 (AID 2283596)
In short: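 HCT116 p53-bla cells (4000/well) given compound in DMSO (217-fold dilution) after 5 h, incubated 16 h at 37C. CCF4-AM substrate 2 h at room temperature; 460/530 nm emission ratio, gain fitted against DMSO.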

[5] = biological target: Cellular tumor antigen p53 (Homo sapiens) (UniProt P04637); assay: TOX21_p53_BLA_p5_ratio: Tox21 HCT-116 p53 Agonism Beta-lactamase Assay, Ratio, Phase 5 (AID 2283599)
In short: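 HCT-116 p53-bla cells (4000/well) plated 5 h, dosed with compound (217-fold DMSO dilution) for 16 h at 37 C; CCF4-AM substrate 2 h at room temperature. Activity is the 460/530 nm emission ratio (405 nm excitation), fitted in gain-of-signal direction versus DMSO.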

[6] = TOX21_p53_BLA_p5_viability: Viability Assessment in the Tox21 HCT-116 p53 Agonism Beta-lactamase Assay, Phase 5 (AID 2283600)
In short: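 Compounds, pinned from DMSO at 217-fold dilution, were left on the cells for 16 h. The viability endpoint was ATP content measured by CellTiter-Glo luminescence, where falling signal reflects cytotoxicity.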

Measured: outcome

Chain of Cellular tumor antigen p53 (Homo sapiens) (P04637 whole entry, looked up): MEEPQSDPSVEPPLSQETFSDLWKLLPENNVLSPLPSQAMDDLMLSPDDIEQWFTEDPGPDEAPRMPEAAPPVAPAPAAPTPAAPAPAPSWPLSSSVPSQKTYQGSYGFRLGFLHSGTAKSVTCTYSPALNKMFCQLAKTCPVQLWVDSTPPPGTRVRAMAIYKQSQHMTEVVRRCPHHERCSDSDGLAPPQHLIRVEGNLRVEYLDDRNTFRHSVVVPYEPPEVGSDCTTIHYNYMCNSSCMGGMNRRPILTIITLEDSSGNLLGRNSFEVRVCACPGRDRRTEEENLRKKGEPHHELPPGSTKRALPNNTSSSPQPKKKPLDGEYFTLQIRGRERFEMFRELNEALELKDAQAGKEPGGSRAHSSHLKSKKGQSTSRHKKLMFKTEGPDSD

CN(C)CCOCCN(C)CCO
inactive: [1] | [2] | [3] | [4] | [5]

CCOC(=O)c1cc(-c2ccccc2)nc2ccc(C)cc12
inactive: [1] | [2] | [3] | [4] | [5] | [6]

CCN(CC)CCOC(=O)c1cccnc1
inactive: [1] | [2] | [3] | [4] | [5] | [6]

CCCn1cnc2c1c(=O)n(CCCCC(C)=O)c(=O)n2C
inactive: [1] | [2] | [3] | [4] | [5] | [6]

CN1CC(O)c2cc(N=NC(N)=O)c(O)cc21 (centres undefined)
inactive: [1] | [2] | [3] | [4] | [5] | [6]

COC(=O)[C@H]1[C@H]2C[C@H]3c4[nH]c5ccccc5c4CCN3C[C@H]2CC[C@@H]1O
inactive: [1] | [2] | [3] | [4] | [5]
